Test results published in PubChem BioAssay (NCATS).
Results filed as inconclusive are left out. Calls of active or inactive are those of the source. Calls come from the whole dose curve; as a rule, active = well fitted curve in the direction sought with a large enough effect; inconclusive = small, poorly fitted or top-dose-only effect, or another doubt; inactive = no such curve, though single readings can be large; an effect the other way counts as inactive or inconclusive.

Experiments:
[1] = target: Metallo-beta-lactamase type 2 (Klebsiella pneumoniae) (UniProt C7C422); experiment: qHTS to identify inhibitors of the New Delhi Metallo-beta-lactamase (NDM): assay validation screen against the NCATS LOPAC Collection (AID 1794843); conditions: NDM-1 enzyme, nitrocefin hydrolysis, absorbance 485 nm; series mostly up to 38.4 µM;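 note: nitrocefin turnover by NDM-1 measured as 485 nm absorbance at plateau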
Outline: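 Enzyme 2 nM final, 50 mM HEPES pH 7.0, 1 uM ZnSO4, 0.01% Tween20; cpds in DMSO, preincub w/ enzyme; + nitrocefin (50 uM stock); A485 at plateau; no-enzyme column as blank.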

[2] = target: Glutathione peroxidase 1 (Homo sapiens) (UniProt P07203); experiment: Primary qHTS Assay for Inhibitors of Recombinant Selenoprotein Glutathione Peroxidase 1 (GPX1) (AID 1845191); conditions: recombinant GPX1, GR-coupled NADPH fluorescence, 15 min; series mostly up to 48.8 µM; note: nearly all actives have a fitted effect of over 65% in size
Outline: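 NADPH consumption tracked by fluorescence at 340/450 nm between t=0 and t=15 min, room temperature. Final mix: 10 nM GPX1, 100 nM glutathione reductase, 1 mM GSH, 0.5 mM NADPH, 0.5 mM cumene hydroperoxide, 0.01% BSA; 30 min compound–enzyme preincubation.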

[3] = target: Phospholipid hydroperoxide glutathione peroxidase GPX4 (Homo sapiens) (UniProt P36969); experiment: Primary qHTS Assay for Inhibitors of Recombinant Selenoprotein Glutathione Peroxidase 4 (GPX4) (AID 1845192); conditions: recombinant GPX4, GR-coupled NADPH fluorescence, 15 min; series mostly up to 50 µM; note: nearly all actives have a fitted effect of over 65% in size
Outline: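 NADPH consumption followed by fluorescence at 340/450 nm, t=0 and after 15 min at room temperature. Reaction started with cumene hydroperoxide (0.5 mM final) after 30 min compound–GPX4 preincubation; final 200 nM GPX4, 100 nM GR, 1 mM GSH, 0.5 mM NADPH.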

[4] = target: Luciferin 4-monooxygenase (Photinus pyralis) (UniProt P08659); experiment: Primary firefly luciferase (FLuc) qHTS assay for identification of artifact compounds. (AID 1845220); conditions: purified firefly luciferase, luminescence, 5 min; series mostly up to 54.1 µM; note: nearly all actives have a fitted effect of over 60% in size
Outline: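 Compounds sat 15 min at room temperature with 10 uM luciferin and 10 uM ATP (pH 7.6 Tris acetate). Firefly luciferase (10 nM final) was then added, and luminescence was read 5 min later. Data normalized to no-enzyme and DMSO controls were Hill-fitted.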

[5] = Primary fluorescence-based thiol-reactive (MSTI) qHTS assay for identification of artifact compounds. (AID 1845221); conditions: MSTI thiol-reactivity probe, 1 h; series mostly up to 53.8 µM;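 note: thiol-reactive compounds lower the probe fluorescence signal; nearly all actives have a fitted effect of over 65% in size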
Outline: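 Compounds were incubated 1 h at room temperature in the dark with the MSTI probe (4 uM) in PBS pH 7.4, 2% DMSO. Signals were normalized between Acetyl-MSTI and MSTI.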

[6] = test system: Nanoluciferase (engineered Oplophorus gracilirostris luciferase); experiment: Primary Nanoluciferase (NLuc) qHTS assay for identification of artifact compounds. (AID 1845222); conditions: NLuc-conditioned medium, Nano-Glo luminescence, 5 min; series mostly up to 54.1 µM
Outline: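 Luminescence from secreted NLuc (filtered, 1:55-diluted S16 cell medium) read 5 min after Nano-Glo substrate; compounds preincubated 15 min, RT. Hill fits of inhibition normalized to DMSO and no-enzyme.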

[7] = Primary redox qHTS assay for identification of artifact compounds. (AID 1845223); conditions: Amplex Red/HRP redox cycling with DTT, fluorescence; series mostly up to 53.8 µM
Outline: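 Redox-cycling detection via DTT (250 uM final) oxidation coupled to Amplex Red (25 uM)/HRP (250 mU/mL) in HBSS. 15 min preincubation plus 30 min after DTT, room temperature. Ex/Em 525/598 nm; 4-parameter Hill fit against DMSO and 10 uM DA3003.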

Measured: Potency

Chain of Glutathione peroxidase 1 (Homo sapiens) (P07203 whole entry, looked up): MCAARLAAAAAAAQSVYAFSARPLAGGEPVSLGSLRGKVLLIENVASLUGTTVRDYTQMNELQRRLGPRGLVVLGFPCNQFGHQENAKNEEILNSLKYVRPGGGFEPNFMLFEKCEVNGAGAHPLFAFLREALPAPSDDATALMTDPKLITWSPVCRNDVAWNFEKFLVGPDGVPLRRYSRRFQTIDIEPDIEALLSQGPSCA
Chain of Phospholipid hydroperoxide glutathione peroxidase GPX4 (Homo sapiens) (P36969 whole entry, looked up): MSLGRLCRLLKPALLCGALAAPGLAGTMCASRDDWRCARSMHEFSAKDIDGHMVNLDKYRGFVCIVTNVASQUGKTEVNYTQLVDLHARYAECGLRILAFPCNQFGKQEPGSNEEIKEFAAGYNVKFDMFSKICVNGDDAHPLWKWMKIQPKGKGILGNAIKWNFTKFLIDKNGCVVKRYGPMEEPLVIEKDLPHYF
Chain of Metallo-beta-lactamase type 2 (Klebsiella pneumoniae) (C7C422 whole entry, looked up): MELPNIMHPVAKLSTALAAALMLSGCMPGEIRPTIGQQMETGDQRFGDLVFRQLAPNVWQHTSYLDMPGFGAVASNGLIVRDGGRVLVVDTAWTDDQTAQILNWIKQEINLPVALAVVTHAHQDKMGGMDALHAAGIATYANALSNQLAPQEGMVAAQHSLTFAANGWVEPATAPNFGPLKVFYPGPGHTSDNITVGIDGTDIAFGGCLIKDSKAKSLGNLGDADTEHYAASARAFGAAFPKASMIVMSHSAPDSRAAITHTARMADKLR

COc1cccc(C(=O)NCCN2CCN(c3ccc(Cl)cc3)CC2)c1
inactive: [1] | [2]

O=C(CCCCCN1CCN(c2ccccc2-c2ccccc2)CC1)NC1CCCc2ccccc21 (configuration not stated)
inactive: [1] | [2] | [3]

NCCCCC(=O)O
inactive: [1] | [2] | [3]

Nc1nc(OCC2CCCCC2)c2[nH]cnc2n1
inactive: [1] | [2] | [3]

CC(C)NC[C@H](O)COc1cccc2[nH]ccc12
inactive: [1] | [2] | [3]

CC(C)c1cccc(C(C)C)c1N1C(=O)c2ccc(O)cc2C1=O
inactive: [1] | [2] | [3]

O=P(O)(O)C(Cl)(Cl)P(=O)(O)O
inactive: [1] | [2] | [3]

NCCSSCCN
inactive: [1] | [2] | [3]

O=C(Nc1ccccc1)c1cc([N+](=O)[O-])ccc1Cl
inactive: [1] | [2] | [3]

COc1ccc(-c2cc(=O)c3c(O)c(OC)c(OC)cc3o2)cc1O
inactive: [1] | [2] | [3]

Cc1cc2c(cc1Cl)N(C(=O)Nc1ccc(Oc3cccnc3C)nc1)CC2
inactive: [1] | [2] | [3]

CCN(CC)c1ncnc2c1ncn2[C@@H]1O[C@H](COP(=O)(O)OP(=O)(O)C(Br)(Br)P(=O)(O)O)[C@@H](O)[C@H]1O
inactive: [1] | [2] | [3]

OCC1O[C@H](O)C(Cl)C(O)C1O (some centres not stated)
inactive: [1] | [2] | [3]

CN1[C@@H](CC(=O)c2ccccc2)CCC[C@H]1C[C@H](O)c1ccccc1
inactive: [1] | [2] | [3]

Nc1nc(Cl)nc2c1ncn2[C@@H]1O[C@H](COP(=O)(O)OP(=O)(O)OP(=O)(O)O)[C@@H](O)[C@H]1O
inactive: [1] | [2] | [3]

CCCCCCCCCCCCCCCCCC(=O)OC(CC(=O)O)C[N+](C)(C)C (configuration not stated)
inactive: [1] | [2] | [3]

CN(C)c1ccc(/C=C2\C(=O)Nc3ccccc32)cc1
inactive: [1] | [2] | [3]

CC1CN(S(=O)(=O)c2cccc3cnccc23)CCN1 (configuration not stated)
inactive: [1] | [2] | [3]

Brc1cc2c(cc1[C@H]1Nc3ccccc3[C@H]3C=CC[C@H]31)OCO2
inactive: [1] | [2] | [3]

O=C(CCc1ccncc1)NNC(=O)N1Cc2ccccc2Oc2ccc(Cl)cc21
inactive: [1] | [2] | [3]

Cc1ccc(O)c(N=Nc2ccccc2)n1
inactive: [1] | [2] | [3]

O=C(CCSCc1ccco1)NNC(=O)N1Cc2ccccc2Oc2ccc(Cl)cc21
inactive: [1] | [2] | [3]

COc1cc(SC)ccc1C(=O)N1CCC(Cc2ccccc2)CC1
inactive: [1] | [2] | [3]

NC(N)=NC(=O)c1nc(Cl)c(N2CCCCCC2)nc1N
inactive: [1] | [2] | [3]

C[C@@H](CN1CCC(Cc2ccccc2)CC1)[C@@H](O)c1ccc(O)cc1
inactive: [1] | [2] | [3]

COc1cc(C(O)CO)ccc1OS(=O)(=O)O (configuration not stated)
inactive: [1] | [2] | [3]

CC[C@@H](C)[C@H]1O[C@]2(CC[C@H]1C)C[C@@H]1C[C@@H](CC=C(C)[C@@H](O[C@H]3C[C@H](OC)[C@@H](O[C@H]4C[C@H](OC)[C@@H](O)[C@H](C)O4)[C@H](C)O3)[C@@H](C)C=CC=C3CO[C@@H]4[C@H](O)C(C)=C[C@@H](C(=O)O1)[C@]34O)O2
inactive: [1] | [2] | [3]

COC(=O)c1c(C)[nH]c(C)c1C(=O)c1ccccc1Cc1ccccc1
inactive: [1] | [2] | [3]

OC[C@H]1O[C@@H](n2cnc3c(NC4CCCC4)ncnc32)[C@H](O)[C@@H]1O
inactive: [1] | [2] | [3]

O=C1/C(=C/c2ccsc2)CC/C1=C\c1cccs1
inactive: [1] | [2] | [3]

COc1ccccc1CN[C@@H]1CCCN[C@@H]1c1ccccc1
inactive: [1] | [2] | [3]

CN(C)c1nc(N)c(C(=O)N=C(N)N)nc1Cl
inactive: [1] | [2] | [3]

Clc1ccc(N2CCN(Cc3cc4ccccn4n3)CC2)cc1
inactive: [1] | [2] | [3]

CN(C)C(N)=NCCC[C@H](N)C(=O)O
inactive: [1] | [2] | [3]

CC1(C)CCC=[N+]1[O-]
inactive: [1] | [2] | [3]

CN1C2CCC1CC(OC(=O)C(O)c1ccccc1)C2 (configuration not stated)
inactive: [1] | [2] | [3]

NCCCS(=O)(=O)O
inactive: [1] | [2] | [3]

NCC1OC(O[C@H]2[C@H](O)[C@@H](OC3C(O)C(N)CC(N)C3OC3OC(CO)C(O)C(O)C3N)O[C@@H]2CO)C(N)C(O)C1O (some centres not stated)
inactive: [1] | [2] | [3]

O=C(Nc1ccncc1)c1cc([N+](=O)[O-])ccc1Cl
inactive: [1] | [2] | [3]

CN1CC(=O)N/C1=N/C(=O)Nc1cccc(Cl)c1
inactive: [1] | [2] | [3]

CCCC(=O)OC[C@@H](OC(=O)CCC)[C@@H](OC(=O)CCC)[C@H](Cn1c2nc(=O)[nH]c(=O)c-2nc2cc(C)c(C)cc21)OC(=O)CCC
inactive: [2]

CCCCN(CC)c1nc(C)nc2c1c(C)cn2-c1c(C)cc(C)cc1C
inactive: [1] | [2] | [3] | [4] | [5] | [6] | [7]

CCCCCCCC/C=C/C(=O)O
inactive: [2]

CCNc1nc2c(ncn2[C@H]2C[C@H](O)[C@@H](CO)O2)c(=O)[nH]1
inactive: [1] | [2] | [4] | [5] | [6] | [7]

CNC(=O)[C@H]1O[C@@H](n2cnc3c(NCc4ccc(N)cc4)ncnc32)[C@H](O)[C@@H]1O
inactive: [1] | [2] | [3]
